Experiment [1] in a line: qHTS assay to identify small molecule antagonists of the thyroid receptor (TR) signaling pathway (AID 743065). Also: nearly all actives have a fitted effect of over 55% in size. The essentials: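 GH3.TRE-Luc rat pituitary cells carrying two TR response elements driving luciferase were plated for 4 h, given compound plus 1 nM T3 (final), and incubated 23.5 h at 37 C. ONE-Glo luminescence measured reporter inhibition; CellTiter-Fluor fluorescence tracked cytotoxicity.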
For orientation: Quantitative high-throughput screening tests each substance at several concentrations.

The test system of experiment [2] is thyroid hormone receptor (rat, GH3 cells). The experiment is described as follows: qHTS assay to identify small molecule agonists of the thyroid receptor (TR) signaling pathway (AID 743066; calls by dose curve).
Experiment [3] has as its target Estrogen receptor (Homo sapiens) (UniProt P03372). The experiment is described as follows: qHTS assay to identify small molecule antagonists of the estrogen receptor alpha (ER-alpha) signaling pathway (AID 743069; active = well fitted curve in the direction sought with a large enough effect in the signal ratio in the repeat runs, not every such curve was filed as active; the % refers to the signal ratio). In short, it runs like this:
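A 17beta-estradiol challenge was applied right after compound transfer to ER-alpha-UAS-bla HEK293 cells previously kept in charcoal-stripped serum. Plates stood 18 hr at 37C and 5% CO2; fluorescence was read following 2 hr FRET substrate loading at room temperature.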

Experiment [4] is described as follows: qHTS assay to identify small molecule antagonists of the estrogen receptor alpha (ER-alpha) signaling pathway - cell viability counter screen (AID 743074; calls by dose curve;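 also: HEK293 cells carrying ER-alpha-UAS-bla reporter stimulated with 17beta-estradiol; nearly all actives have a fitted effect of over 45% in size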).
For experiment [5], the target named is Estrogen receptor (Homo sapiens) (UniProt P03372). The experiment is described as follows: qHTS assay to identify small molecule agonists of the estrogen receptor alpha (ER-alpha) signaling pathway (AID 743075; calls by dose curve;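 also: HEK293 GripTite cells with ER-alpha and UAS-driven beta-lactamase reporter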).
Estrogen receptor (Homo sapiens), sequence (P03372 whole entry, looked up): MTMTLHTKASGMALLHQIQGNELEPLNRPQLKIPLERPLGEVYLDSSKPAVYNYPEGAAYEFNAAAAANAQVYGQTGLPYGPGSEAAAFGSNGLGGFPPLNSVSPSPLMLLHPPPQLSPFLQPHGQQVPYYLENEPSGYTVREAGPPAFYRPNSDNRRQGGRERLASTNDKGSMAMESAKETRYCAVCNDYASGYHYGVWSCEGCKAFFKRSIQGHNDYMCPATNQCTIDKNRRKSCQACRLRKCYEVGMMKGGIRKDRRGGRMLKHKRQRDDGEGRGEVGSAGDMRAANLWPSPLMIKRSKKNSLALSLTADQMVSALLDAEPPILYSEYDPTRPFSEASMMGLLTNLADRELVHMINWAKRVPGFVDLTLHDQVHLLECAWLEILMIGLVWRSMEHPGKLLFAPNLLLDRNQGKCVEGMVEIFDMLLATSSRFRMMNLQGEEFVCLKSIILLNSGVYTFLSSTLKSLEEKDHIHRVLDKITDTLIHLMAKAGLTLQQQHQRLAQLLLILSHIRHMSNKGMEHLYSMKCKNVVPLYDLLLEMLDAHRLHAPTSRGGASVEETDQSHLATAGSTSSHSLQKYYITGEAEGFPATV
Experiment [6] has the same target. Briefly: qHTS assay to identify small molecule agonists of the estrogen receptor alpha (ER-alpha) signaling pathway using the BG1 cell line (AID 743079). Also: nearly all actives have a fitted effect of over 20% in size. Also: potency is read from the fitted curve at half-maximal effect. As to conditions: BG1Luc4E2 cells, ERE-luciferase agonist, 22 h.
Experiment [7] in a line: qHTS assay to identify small molecule antagonists of the estrogen receptor alpha (ER-alpha) signaling pathway using the BG1 cell line (AID 743080; calls by dose curve;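 also: BG1 cells stimulated with 17beta-estradiol alongside compound; nearly all actives have a fitted effect of over 25% in size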). The essentials:
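After 5 days in phenol-red-free 10% charcoal-stripped FBS medium, BG1-Luc-4E2 cells were seeded, left 24 h at 37 C, co-treated with compounds and 17beta-estradiol for 21.5 h, then assayed for viability and luciferase.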

The nature of experiment [8]: qHTS assay to identify small molecule antagonists of the estrogen receptor alpha (ER-alpha) signaling pathway using the BG1 cell line - cell viability counter screen (AID 743081).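 Also: compound given together with 17beta-estradiol as the ER stimulus; nearly all actives have a fitted effect of over 45% in size.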
In experiment [9] the target is Aromatase (Homo sapiens) (UniProt P11511). Briefly: qHTS assay to identify aromatase inhibitors (AID 743083). Also: nearly all actives have a fitted effect of over 55% in size.
Aromatase (Homo sapiens), sequence (P11511 whole entry, looked up): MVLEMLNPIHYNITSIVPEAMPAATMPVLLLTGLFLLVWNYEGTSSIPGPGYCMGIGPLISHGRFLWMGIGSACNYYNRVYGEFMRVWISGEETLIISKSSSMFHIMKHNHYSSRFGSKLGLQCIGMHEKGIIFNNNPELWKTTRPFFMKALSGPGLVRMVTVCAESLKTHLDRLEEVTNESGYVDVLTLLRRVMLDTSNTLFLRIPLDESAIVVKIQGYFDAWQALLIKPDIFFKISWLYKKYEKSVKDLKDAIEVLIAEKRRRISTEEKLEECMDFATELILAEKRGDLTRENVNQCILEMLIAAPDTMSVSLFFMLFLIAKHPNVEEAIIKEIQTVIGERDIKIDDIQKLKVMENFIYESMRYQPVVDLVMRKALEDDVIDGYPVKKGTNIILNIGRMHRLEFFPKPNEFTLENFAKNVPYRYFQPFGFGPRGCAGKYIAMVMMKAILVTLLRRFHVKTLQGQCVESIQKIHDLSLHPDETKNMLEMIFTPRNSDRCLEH
Experiment [10] can be described thus: qHTS assay to identify aromatase inhibitors - cell viability counter screen (AID 743084).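 Also: cells stimulated with testosterone during compound exposure; nearly all actives have a fitted effect of over 55% in size.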

Values joined by “and” are separate entries in the source; they are usually repeats but may differ in a detail not shown here. Identical values can stand only once. Records with an inconclusive call do not appear. Unmarked numbers belong to inactive results. Active and inactive are the calls of the source. Unless noted, calls follow the shape of the dose curve; as a rule, active = well fitted curve in the direction sought with a large enough effect in the repeat runs; inconclusive = weak or mixed curves; inactive = no such curve, though single readings can be large; an effect the other way counts as inactive or inconclusive.
% is scaled to controls: 0 for no effect and ±100 for the full control effect.

`c1cc2c(c(N3CCNCC3)c1)OCCO2`: the Potency entry in experiment [1], in experiment [2], in experiment [3], in [5], in [7] and in experiment [8] was “inactive” in each case. The Potency entry in [9] and in [10] was “inactive” each time. Also, in experiment [4], the result was inactive. For the same molecule, in [6] (at 70.3 µM (top of the series)), the activation is 9.1%.

`CCC1(c2ccccc2)C(=O)NC(=O)NC1=O`: the Potency result in [1], in experiment [2], in [3], in [5], in [7] and in [8] was “inactive” each time. For the same molecule, the Potency result in experiment [9] and in experiment [10] was “inactive” throughout. Also, the outcome in [4] was inactive. Moreover, the activation was -1.3% in [6] (at 70.3 µM (top of the series)) and -10.3% in [6] (at 95 µM (top of the series)).

On to `CCOP(=S)(OCC)SCSc1ccc(Cl)cc1`, for which the Potency entry in [1], in experiment [2], in experiment [3], in experiment [5], in experiment [7] and in experiment [8] was “inactive” each time. For the same molecule, the Potency entry in experiment [9] and in experiment [10] was “inactive” each time. In [4], the molecule was classed as inactive. Besides, the Potency in experiment [6] is 26.6 µM (active) and 24.3 µM (active).

For the molecule `Cc1cccc(C#N)c1`, the Potency entry in experiment [1], in experiment [2], in experiment [3], in [5], in [7] and in experiment [8] was “inactive” in each case. For the same molecule, the Potency entry in [9] and in experiment [10] was “inactive” throughout. Moreover, in experiment [4], the molecule was classed as inactive. In addition, in experiment [6], the Potency was 68.2 µM (active).

With `O=C(CCCN1CCC(n2c(=O)[nH]c3ccccc32)CC1)c1ccc(F)cc1`, the Potency result in experiment [1], in experiment [2], in experiment [3], in experiment [5], in experiment [7] and in [8] was “inactive” throughout. Further, the Potency entry in [9] and in experiment [10] was “inactive” each time. In experiment [4], the molecule was classed as inactive. Further, in experiment [6] (at 32.5 µM (top of the series)), the activation is -6.79%.

For the molecule `CCCCc1c(C)nc(NCC)[nH]c1=O`, the Potency entry in [1], in experiment [2], in experiment [3], in [5], in experiment [7] and in experiment [8] was “inactive” in each case. The Potency entry in [9] and in experiment [10] was “inactive” throughout. In addition, in [4], the outcome was inactive. For the same molecule, the activation in [6] (at 70.3 µM (top of the series)) was 0.176%.

Take `NC(=O)O`: the Potency entry in [1], in experiment [2], in [3], in experiment [5], in experiment [7] and in experiment [8] was “inactive” each time. Also, the Potency entry in [9] and in [10] was “inactive” throughout. Moreover, the molecule was called inactive in [4]. For the same molecule, the activation in experiment [6] (at 70.3 µM (top of the series)) is -5.63%.

Turning to `CCCSC(=O)Cl`, the Potency result in experiment [1], in [2], in [3], in experiment [5], in [7] and in experiment [8] was “inactive” in each case. Besides, the Potency entry in experiment [9] and in [10] was “inactive” each time. In experiment [4], the molecule was called inactive. In [6] (at 95 µM (top of the series)), the activation was 3.93%.

Turning to `C=CC1CC=CCC1` (stereo unspecified), the Potency entry in experiment [1], in experiment [2], in experiment [3], in [5], in experiment [7] and in experiment [8] was “inactive” each time. The Potency result in experiment [9] and in experiment [10] was “inactive” in each case. For the same molecule, in experiment [4], the outcome was inactive. In addition, in [6] (at 70.3 µM (top of the series)), the activation was 11%.

For `C1CCC(C2CCCCC2)CC1`, the Potency result in experiment [1], in experiment [2], in experiment [3], in experiment [5], in [7] and in [8] was “inactive” each time. Further, the Potency result in experiment [9] and in experiment [10] was “inactive” in each case. The result in [4] was inactive. Besides, the activation in experiment [6] (at 70.3 µM (top of the series)) was -17.5%.

Consider `CSc1nc(N=[N+]=[N-])nc(NC(C)C)n1`, for which the Potency entry in experiment [1], in experiment [2], in experiment [3], in experiment [5], in experiment [7] and in experiment [8] was “inactive” each time. Also, the Potency entry in [9] and in [10] was “inactive” in each case. In addition, the result in experiment [4] was inactive. Moreover, in [6] (at 70.3 µM (top of the series)), the activation is 2.14%.

Regarding `COc1cc2c(cc1OC)[C@@]13CCN4CC5=CCO[C@H]6CC(=O)N2[C@H]1[C@H]6[C@H]5C[C@H]43`, the Potency result in experiment [1], in experiment [2], in [3], in experiment [5], in experiment [7] and in experiment [8] was “inactive” throughout. The Potency result in experiment [9] and in experiment [10] was “inactive” throughout. For the same molecule, in [4], the molecule was called inactive. For the same molecule, the activation in [6] (at 70.3 µM (top of the series)) is -4.94%.

For `CCN(Cc1ccc(Cl)nc1)/C(=C/[N+](=O)[O-])NC`, the Potency entry in [1], in experiment [2], in experiment [3], in experiment [5], in experiment [7] and in [8] was “inactive” each time. Also, the Potency entry in experiment [9] and in experiment [10] was “inactive” throughout. Besides, the molecule was classed as inactive in [4]. Moreover, the activation in [6] (at 70.3 µM (top of the series)) is 1.15%.

On to `CC(=O)CC(c1ccc(Cl)cc1)c1c(O)c2ccccc2oc1=O` (stereo unspecified), for which the Potency entry in experiment [1], in experiment [2], in experiment [3], in experiment [5], in experiment [7] and in experiment [8] was “inactive” throughout. In addition, the Potency result in [9] and in [10] was “inactive” each time. In addition, in experiment [4], the result was inactive. In addition, the activation in experiment [6] (at 95 µM (top of the series)) was -6.05%.

With `N#Cc1ccncc1`, the Potency entry in experiment [1], in experiment [2], in experiment [3], in experiment [5], in [7] and in experiment [8] was “inactive” in each case. Besides, the Potency result in experiment [9] and in experiment [10] was “inactive” in each case. Besides, the result in [4] was inactive. The activation in experiment [6] (at 95 µM (top of the series)) is 1.2%.

`CC(=O)C(Cl)Cl`: the Potency entry in experiment [1], in experiment [2], in experiment [3], in experiment [5], in [7] and in experiment [8] was “inactive” each time. The Potency entry in experiment [9] and in experiment [10] was “inactive” throughout. In addition, in experiment [4], the molecule was classed as inactive. In addition, the activation in experiment [6] (at 95 µM (top of the series)) was 0.96%.

In the case of `N#Cc1c(Cl)cccc1Cl`, the Potency entry in experiment [1], in [2], in experiment [3], in experiment [5], in experiment [7] and in experiment [8] was “inactive” in each case. Also, the Potency entry in experiment [9] and in experiment [10] was “inactive” each time. Further, the outcome in experiment [4] was inactive. In addition, the activation in experiment [6] (at 70.3 µM (top of the series)) is -1.9%.

`Nc1cnn(-c2ccccc2)c(=O)c1Cl`: the Potency result in experiment [1], in experiment [2], in experiment [3], in [5], in experiment [7] and in [8] was “inactive” throughout. The Potency entry in experiment [9] and in experiment [10] was “inactive” each time. In addition, the result in [4] was inactive. For the same molecule, the activation in experiment [6] (at 70.3 µM (top of the series)) was 6.72%.

Take `COP(=S)(OC)Oc1c(Cl)cc(C)cc1Cl`: the Potency result in [1], in [2], in experiment [3], in [5], in experiment [7] and in experiment [8] was “inactive” in each case. In addition, the Potency entry in experiment [9] and in experiment [10] was “inactive” in each case. Also, in experiment [4], the molecule was classed as inactive. The Potency in experiment [6] was 30.6 µM (active).

Turning to `CCOP(=O)(N=C1SCCS1)OCC`, the Potency result in [1], in experiment [2], in [3], in [5], in experiment [7] and in [8] was “inactive” in each case. Besides, the Potency result in [9] and in experiment [10] was “inactive” throughout. Further, the molecule was classed as inactive in experiment [4]. Further, in experiment [6] (at 70.3 µM (top of the series)), the activation was -3.11%.

Turning to `Nc1ccccc1Cl`, the Potency result in experiment [1], in experiment [2], in experiment [3], in experiment [5], in [7] and in [8] was “inactive” throughout. Moreover, the Potency entry in experiment [9] and in experiment [10] was “inactive” throughout. Besides, the molecule was classed as inactive in experiment [4]. The activation in [6] (at 70.3 µM (top of the series)) is -8.6%.

As for `CCCCCCI`, the Potency result in experiment [1], in experiment [2], in experiment [3], in experiment [5], in [7] and in experiment [8] was “inactive” each time. For the same molecule, the Potency result in experiment [9] and in experiment [10] was “inactive” throughout. Moreover, in [4], the call was inactive. In addition, in [6] (at 70.3 µM (top of the series)), the activation was 1.45%.

Source of the values: PubChem BioAssay (Tox21).
